Test systems include NCI-H23 lung; NCI-H226 lung; NCI-H322M lung; HOP-62 NSCLC; NCI-H460 lung; HOP-92 NSCLC; NCI-H522 lung; A549/ATCC NSCLC; 786-0 renal; COLO 205 colon; DU-145 prostate; K-562 leukemia; MALME-3M melanoma; MDA-MB-231 breast; RXF 393 renal; SF-268 CNS; SF-295 CNS; SF-539 CNS; UACC-257 melanoma; M14 melanoma.
Test in all cases: NCI-60 one-dose screen, 48 h (100 = growth as untreated, 0 = no growth, -100 = all killed)
Holding throughout (conditions): 10 µM unless noted

The panel holds about 83,000 compounds, 20% with a hit somewhere; the sample as a whole holds those more often.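 The test compound was applied at a single concentration to cells in 96-well plates for 48 hours, and percent growth was recorded.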 Unmarked numbers belong to inactive results. Calls of active or inactive are those of the source. The calls were made as follows: active = growth percent below 10; inactive = the rest.

`CCOC(=O)c1ccc2nc(-c3c(C)nn(-c4ccccc4)c3N3CCOCC3)[nH]c2c1`: the growth was 95.2% in the test on NCI-H23 lung; 73.3% with NCI-H226 lung; 102% with NCI-H322M lung; 85.6% with HOP-62 NSCLC; 97% in the test with NCI-H460 lung; 79.8% in the test on HOP-92 NSCLC. The growth with NCI-H522 lung is 87.2%; in the test on A549/ATCC NSCLC it was 94.5%; in the test on 786-0 renal, 104%; in the test on COLO 205 colon, 114%; with DU-145 prostate, 105%; in the test with K-562 leukemia it was 91.2%. Besides, the growth in the test on MALME-3M melanoma was 98.7%; in the test with MDA-MB-231 breast, 69.9%; in the test with RXF 393 renal it was 92.1%; in the test with SF-268 CNS, 94.3%; with SF-295 CNS, 96.2%; in the test with SF-539 CNS it was 95.8%. The growth was 106% with UACC-257 melanoma and 89.3% in the test with M14 melanoma.
Turning to `COc1c(B(O)O)cccc1-c1nc2ccc3[nH]ncc3c2c2c1CCC2`, the growth in the test with NCI-H23 lung was 75.5%; in the test with NCI-H226 lung, 68.3%; in the test on NCI-H322M lung, 57.6%; in the test with HOP-62 NSCLC, 48.7%; in the test on NCI-H460 lung it was 47.9%; with HOP-92 NSCLC, 72.1%. Also, the growth is 62.7% in the test on NCI-H522 lung; 60.2% with A549/ATCC NSCLC; 55.7% in the test with 786-0 renal; 66.2% in the test on COLO 205 colon; 63.3% with DU-145 prostate; 77.9% with K-562 leukemia. The growth is 98.4% with MALME-3M melanoma; 40.7% with MDA-MB-231 breast; 4.27% (active) with RXF 393 renal; 65.9% in the test with SF-268 CNS; 86.9% in the test on SF-295 CNS; 54.7% with SF-539 CNS. The values for the growth in the test with UACC-257 melanoma and in the test on M14 melanoma were 111% and 65%, respectively.
In the case of `Nc1nc(Nc2ccccc2)c2ncn(Cc3cc4c(cc3Br)OCO4)c2n1`, the growth in the test on NCI-H23 lung is 23.2%; with NCI-H226 lung it was 29.4%; in the test with NCI-H322M lung it was 30.2%; in the test with HOP-62 NSCLC it was 11.3%; in the test with NCI-H460 lung, 5.33% (active); in the test with HOP-92 NSCLC it was 40%. In addition, the growth was -40.5% (active) in the test on NCI-H522 lung; 13.5% in the test on A549/ATCC NSCLC; 20.3% in the test with 786-0 renal; -38.3% (active) in the test on COLO 205 colon; 18.2% with DU-145 prostate; 10.2% in the test on K-562 leukemia. In addition, the growth was 74.7% with MALME-3M melanoma; -5.1% (active) with MDA-MB-231 breast; 22.9% in the test on RXF 393 renal; 23.8% in the test with SF-268 CNS; 14% with SF-295 CNS; 1.84% (active) in the test on SF-539 CNS. Besides, the growth in the test on UACC-257 melanoma was 58.3%; in the test with M14 melanoma it was 15.7%.
`CCCCCCCCN(CCCCCCCC)CC(O)c1ccc(Cl)c(C)c1Cl` (stereo not given): the growth was 65% in the test with NCI-H23 lung; 94.4% in the test on NCI-H226 lung; 81.8% in the test with NCI-H322M lung; 89.3% with HOP-62 NSCLC; 72.8% in the test on NCI-H460 lung; 71.2% in the test with HOP-92 NSCLC. For the same compound, the growth in the test on NCI-H522 lung is 65.6%; in the test on A549/ATCC NSCLC it was 78%; with 786-0 renal it was 91.7%; with COLO 205 colon, 60.5%; in the test with DU-145 prostate it was 105%; in the test with K-562 leukemia it was 67.9%. The growth with MALME-3M melanoma is 102%; in the test with MDA-MB-231 breast it was 59.1%; in the test with RXF 393 renal it was 87.6%; in the test on SF-268 CNS, 91.9%; in the test on SF-295 CNS it was 59.6%; in the test on SF-539 CNS, 94.3%. Moreover, the growth in the test with UACC-257 melanoma is 89.4%; with M14 melanoma it was 85.2%.
As to `Cc1ccc(Oc2c(/C=N/NC(=O)Cn3c(=O)sc4ccccc43)c(C)nn2-c2ccccc2)cc1`, the growth in the test on NCI-H23 lung was 50.6%; in the test on NCI-H226 lung it was 62%; with NCI-H322M lung, 67.3%; in the test on HOP-62 NSCLC it was 71.5%; with NCI-H460 lung it was 52%; in the test on HOP-92 NSCLC it was 46.1%. In addition, the growth was 46.7% with NCI-H522 lung; 32.8% in the test with A549/ATCC NSCLC; 80.9% with 786-0 renal; 42.4% in the test on COLO 205 colon; 78.1% in the test on DU-145 prostate; 27.2% with K-562 leukemia. In addition, the growth was 66.5% with MALME-3M melanoma; 72.2% in the test with MDA-MB-231 breast; 72.9% with RXF 393 renal; 53.3% with SF-268 CNS; 42.1% with SF-295 CNS; 75.2% in the test on SF-539 CNS. Besides, the growth with UACC-257 melanoma was 73.2%; with M14 melanoma it was 59.2%.
On to `O=C(Nc1ccc(Oc2ccc(F)cc2)c(Cl)c1)c1cccnn1`, for which the growth in the test with NCI-H23 lung is 62.3%; in the test with NCI-H226 lung, 55%; in the test with NCI-H322M lung it was 87.6%; in the test with HOP-62 NSCLC it was 84.2%; in the test on NCI-H460 lung it was 76.8%; with HOP-92 NSCLC, 66.5%. In addition, the growth was 61.8% with NCI-H522 lung; 65.5% with A549/ATCC NSCLC; 105% with 786-0 renal; 112% in the test with COLO 205 colon; 76.7% with DU-145 prostate; 55.5% with K-562 leukemia. Moreover, the growth in the test with MALME-3M melanoma was 105%; in the test on MDA-MB-231 breast, 88.1%; with RXF 393 renal it was 82.6%; in the test with SF-268 CNS it was 80.4%; with SF-295 CNS, 73.4%; in the test with SF-539 CNS, 85.5%. Moreover, the growth in the test on UACC-257 melanoma is 64.3%; in the test on M14 melanoma it was 114%.
Regarding `O=C(N/N=C1\c2ccccc2-c2cccc(C(=O)O)c21)c1ccc(O)cc1`, the growth in the test with NCI-H23 lung was 98.2%; in the test on NCI-H226 lung, 89.6%; in the test on NCI-H322M lung, 86.4%; in the test with HOP-62 NSCLC it was 93.8%; in the test on NCI-H460 lung, 96.6%; in the test with HOP-92 NSCLC, 78.6%. Besides, the growth is 86.5% in the test on NCI-H522 lung; 95.8% with A549/ATCC NSCLC; 97.5% with 786-0 renal; 107% in the test on COLO 205 colon; 101% in the test on DU-145 prostate; 105% in the test with K-562 leukemia. The growth with MALME-3M melanoma was 88.2%; in the test on MDA-MB-231 breast it was 92.2%; with RXF 393 renal it was 97.6%; in the test on SF-268 CNS it was 96.6%; in the test on SF-295 CNS, 102%; in the test with SF-539 CNS it was 97.7%. The values for the growth in the test on UACC-257 melanoma and in the test on M14 melanoma were 99.5% and 98%, respectively.

The record behind these values is PubChem BioAssay (NCI).
